Screens: PubChem BioAssay, The Scripps Research Institute Molecular Screening Center
This is a sample that favours compounds with a hit; in the whole collection about 4.1% have one here.
DAX1 inh-1 – DAX1 (NR0B1) inhibitors on StAR promoter, primary screen, cell-based, luminescence, SF-1 (NR5A1), full-length DAX-1; HEK293T StAR-luciferase reporter, SF-1/DAX-1 repression relief; inhibition, % at 6.8 µM; actives 1.1% (n = 370,000);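 active means inhibition above the mean over all tested compounds plus 3 SD, cut at about 3.6% in these data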;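 further: 0% = DAX-1 cells with DMSO and 100% = cells lacking DAX-1 with DMSO; higher inhibition means more luminescence from relief of DAX-1 repression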
hcDAF12 agonist – H. contortus DAF-12 nuclear receptor activators, primary screen, cell-based, luminescence, HEK293, lit1-tk-luc reporter | HEK293 hcDAF-12 lit1-tk-luc reporter; 0% DMSO, 100% Δ7-dafachronic acid | activation, % at 6.8 µM | actives 1.4% (n = 370,000) | AID 652067, 2013;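 active means activation above the mean of all tested compounds plus 3 SD, cut at about 5.5% in these data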;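 further: 100% = response to 3 µM Δ7-dafachronic acid high control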
hgDAF-12 ag – H. glycines DAF-12 receptor agonists, primary screen, cell-based, luminescence, HEK293, GAL4 fusion, UAS-luciferase | AID 687014, 2013 | HEK293 GAL4-hgDAF12 UAS-luciferase reporter, agonist luminescence; normalized to butyrate control | activation, % at 6.8 µM | actives 1.8% (n = 370,000);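 active means activation above a cutoff set at the mean of all screened compounds plus 3 SD, cut at about 10% in these data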;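 further: 0% = DMSO wells and 100% = sodium butyrate wells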
DAX1 inh-2 – DAX1 (NR0B1) inhibitors, primary screen, cell-based, HEK293, Gal4-DAX1, luciferase luminescence. Nuclear receptor subfamily 0 group B member 1 (Homo sapiens), P51843. actives 0.99% (n = 340,000). inhibition, % at 6.75 µM. HEK293 Gal4-DAX1 luciferase reporter. AID 504766, 2011;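 active means inhibition above the mean over all tested compounds plus 3 SD, cut at about 4.2% in these data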;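 further: 0% = DAX1-transfected cells with DMSO and 100% = empty-vector control cells with DMSO; inhibition shows as a rise in luminescence from relieved DAX1 repression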
Target sequence (P51843 207-470 limits assumed): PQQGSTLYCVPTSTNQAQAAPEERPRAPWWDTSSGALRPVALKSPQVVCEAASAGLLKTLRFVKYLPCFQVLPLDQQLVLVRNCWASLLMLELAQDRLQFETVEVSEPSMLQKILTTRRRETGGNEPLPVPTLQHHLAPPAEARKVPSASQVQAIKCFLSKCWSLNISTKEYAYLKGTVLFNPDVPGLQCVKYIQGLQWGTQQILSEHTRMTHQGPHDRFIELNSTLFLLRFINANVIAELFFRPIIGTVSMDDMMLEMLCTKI
ssDAF12 agonist – S. stercoralis DAF-12 nuclear receptor activators, primary screen, cell-based, luminescence, HEK293, GRIP1 co-expression, lit1-tk-luc | Nuclear hormone receptor DAF-12 (Strongyloides stercoralis) | activation, % at 6.8 µM | actives 1% (n = 370,000) | HEK293 ssDAF-12/GRIP1 lit1-tk-luc reporter; % of 3 µM dafachronic acid response;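 active means activation above the mean over all tested compounds plus 3 SD, cut at about 0.9% in these data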;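 further: 0% = DMSO-only wells and 100% = 3 µM delta7-dafachronic acid wells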
DAX1 conf – DAX1 (NR0B1) inhibitors relieving SF-1 repression, confirmation, cell-based, luminescence, HEK293T, full-length DAX-1, SF-1 activated StAR promoter | shares compounds with DAX1 inh-1 | HEK293T StAR-promoter luciferase reporter, SF-1/DAX-1 repression | inhibition, % at 6.8 µM | actives 87% (n = 2,400);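 active means inhibition above the average of every tested compound plus 3 SD, cut at about 3.8% in these data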;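 further: 0% = DAX-1 cells with DMSO and 100% = no DAX-1 control cells with DMSO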
SF1 mutant ctr – StAR reporter signal changes without DAX1, counter-screen for DAX1 inhibitor project, cell-based, luminescence, AF-2 mutant SF-1, transactivation. shares compounds with DAX1 inh-1. HEK293 StAR-luciferase, SF-1 AF2 mutant. inhibition, % at 6.8 µM. actives 78% (n = 2,400);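 active means inhibition above the mean of all tested compounds plus 3 SD, cut at about 3% in these data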;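 further: 0% = DAX-1 transfected cells with DMSO and 100% = cells without DAX-1 with DMSO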
LXRb hcDAF ctr – LXR agonists, Gal4 luciferase reporter, confirmation, counter-screen for hcDAF-12 agonist project, cell-based, luminescence, HEK293, H. contortus campaign. shares compounds with hcDAF12 agonist. HEK293 Gal4-LXR tk-luc reporter, 24 h; normalized: DMSO 0%, positive control 100%. activation, % at 6.8 µM. 3,400 tested, under 10 active. AID 743027, 2013;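 active means mean percent activation of the reporter above a cutoff set as the average over tested compounds plus their standard deviation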
Target sequence (P55055 whole entry, looked up, the tested form may be a part): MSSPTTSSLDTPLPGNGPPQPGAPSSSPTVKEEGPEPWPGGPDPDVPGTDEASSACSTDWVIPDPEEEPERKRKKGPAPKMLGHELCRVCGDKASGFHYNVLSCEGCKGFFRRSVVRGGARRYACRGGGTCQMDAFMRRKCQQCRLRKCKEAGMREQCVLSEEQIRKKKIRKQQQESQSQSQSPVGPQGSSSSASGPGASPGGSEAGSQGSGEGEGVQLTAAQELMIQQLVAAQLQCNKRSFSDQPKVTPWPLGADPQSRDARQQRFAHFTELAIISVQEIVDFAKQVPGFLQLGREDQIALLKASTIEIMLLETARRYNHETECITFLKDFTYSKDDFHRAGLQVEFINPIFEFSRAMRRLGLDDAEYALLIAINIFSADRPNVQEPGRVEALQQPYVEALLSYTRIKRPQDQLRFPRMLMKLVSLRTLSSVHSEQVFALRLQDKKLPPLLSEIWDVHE
hcDAF12 conf – H. contortus DAF-12 receptor agonists, confirmation, cell-based, luminescence, HEK293, lit1-tk-luc, triplicate. shares compounds with hcDAF12 agonist. HEK293 hcDAF-12 lit1-tk-luc reporter; % of Δ7-dafachronic acid response. activation, % at 6.8 µM. actives 61% (n = 3,400). AID 743032, 2013;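 active means mean activation across triplicate tests above the threshold derived from the earlier primary screen, cut at about 5.5% in these data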;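 further: 0% = DMSO only wells and 100% = 3 µM Δ7-dafachronic acid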
hgDAF12 conf – H. glycines DAF-12 receptor agonists, confirmation, cell-based, luminescence, HEK293, GAL4-LBD fusion; shares compounds with hgDAF-12 ag; HEK293 GAL4-hgDAF12 luciferase reporter, agonist mode; percent of butyrate response; activation, % at 6.8 µM; actives 80% (n = 3,300); AID 743050, 2013;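 active means mean activation over triplicate wells above the hit cutoff derived from the earlier primary screen, cut at about 11% in these data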;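 further: 0% = DMSO low control and 100% = 2 mM sodium butyrate high control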
LXR ag 2 – LXR agonists, Gal4 luciferase reporter, confirmation, counter-screen for hgDAF-12 agonist project, cell-based, luminescence, HEK293, H. glycines campaign; shares compounds with hgDAF-12 ag; activation, % at 6.8 µM; 3,300 tested, under 10 active; 24 h;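 active means mean activation of the triplicate above a set limit carried over from the primary screen, none filed active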
Active calls of the source: *; / = no result shown.

SMILES | DAX1 inh-1 | hcDAF12 agonist | hgDAF-12 ag | DAX1 inh-2 | ssDAF12 agonist | DAX1 conf | SF1 mutant ctr | hgDAF12 conf | LXR ag 2 | others
CCCC(=O)OC12CCCN(C1)/C(=C/c1ccc(C#N)cc1)C2 (stereo not given) | 0 | 0 | 2 | / | -1 | / | / | / | /
COc1ccccc1/C=C/C(=O)Nc1ccc2c(c1)CCC2 | 5.2* | 6.7* | 16* | 3 | 1.4* | 7.7* | 7.5* | 19* | 1 | LXRb hcDAF ctr=1;hcDAF12 conf=6.6*
Cc1cccnc1NC(=S)NC(=O)c1cccs1 | 7.2* | 14* | 18* | 4 | 2.2* | 14* | 10* | 17* | 1 | LXRb hcDAF ctr=1;hcDAF12 conf=15*
[O-][N+](=Cc1c(Cl)cccc1Cl)CC1(O)CCCCC1 | 0 | 1 | 2 | 1 | 0 | / | / | / | /
O=C(Nc1nc(-c2nc3ccccc3s2)cs1)C1CC1 | 8.8* | 5 | 23* | 1 | 0 | 13* | 6.4* | 15* | 1
O=S1(=O)c2ccc(N3CCCC3)cc2Oc2ccccc2CN1Cc1cn(Cc2cccc(C(F)(F)F)c2)nn1 | 0 | -2 | -2 | / | -2 | / | / | / | /
COC(=O)[C@]1(C#N)CC(=O)N(CC(C)C)[C@@H]1c1ccccc1 | 0 | 3 | -1 | / | -1 | / | / | / | /
C#CCNc1nc(CC)nc2c1nnn2Cc1ccccc1F | -1 | -2 | -3 | 0 | -2 | / | / | / | /
O=C(Cn1cnc2ccccc2c1=O)N1CCN(Cc2ccc(F)cc2)CC1 | -1 | 0 | -1 | / | -1 | / | / | / | /
Cc1ccc(N/C=C/C(=O)c2cccs2)cc1C | 6.7* | 21* | 30* | / | 2.6* | 18* | 6.0* | 18* | 1 | LXRb hcDAF ctr=2;hcDAF12 conf=25*
CC(C)Cc1ccc(-c2cc3nc(NCCCn4ccnc4)ccn3n2)cc1 | 5.5* | 6.1* | 15* | / | -1 | 7.6* | 5.1* | 11* | 0
CCOc1ccc(/C=N/Nc2ccccn2)cc1 | 5.8* | 6.0* | 17* | 1 | 1 | 18* | 10* | 19* | 1
c1ccc2nc3c(nc2c1)[nH]c1ccccc13 | 4.6* | 7.0* | 18* | 3 | 1.7* | 14* | 7.6* | 17* | 1 | LXRb hcDAF ctr=2;hcDAF12 conf=11*
CCCc1ccc(OC(=O)c2ccc(O)cc2Cl)cc1 | 5.3* | 8.4* | 16* | 2 | 1 | 14* | 6.0* | 2 | 1 | LXRb hcDAF ctr=2;hcDAF12 conf=8.1*
CCOc1cc(N2CCOCC2)c(OCC)cc1NC(=O)COC(=O)CCOc1ccc(C(C)(C)C)cc1 | -1 | 0 | 0 | 0 | -1 | / | / | / | /
Cc1nc(N)nc(Nc2ccc(C#N)cc2)c1Br | -1 | -3 | 3 | 0 | -3 | / | / | / | /
O=C(Nc1nc2ccccc2[nH]1)C1CCCC1 | 4.9* | 4 | 15* | 1 | 0 | 6.5* | 5.7* | 13* | 1
Cc1ccc(C)c(Cn2nnc3c(=O)[nH]c(C4CCN(C(=O)c5ccco5)CC4)nc32)c1 | 0 | -2 | -2 | 2 | -1 | / | / | / | /
Cn1cccc1C(=O)C(=O)Nc1ccc(Cl)cc1 | 5.1* | 11* | 14* | 0 | 1.4* | 15* | 9.2* | 20* | 1 | LXRb hcDAF ctr=2;hcDAF12 conf=8.6*
O=C(NN=Cc1ccc2c(c1)CCN2)c1cccs1 | 6.7* | 9.8* | 22* | 5.6* | 1.5* | 17* | 7.0* | 26* | 1 | LXRb hcDAF ctr=2;hcDAF12 conf=5.6*
CCOc1ccc(N2CC(C(=O)Nc3nnc(CC)s3)CC2=O)cc1 (stereo not given) | 0 | 2 | 1 | -1 | 0 | / | / | / | /
NC(=O)c1ccsc1NC(=O)c1ccc(N2CCCC2=O)cc1 | 6.7* | 7.4* | 25* | -3 | 1.0* | 14* | 9.6* | 17* | 1 | LXRb hcDAF ctr=1;hcDAF12 conf=6.9*
Cc1nnc2ccc(-c3ccc(NC(=O)c4ccco4)cc3)nn12 | 0 | -1 | -1 | 1 | -2 | / | / | / | /
CC(C)c1ccc(C(=O)NC2=NCCS2)cc1 | 5.5* | 5 | 18* | 0 | 1 | 19* | 7.0* | 14* | 1
O=C(N/N=C/c1cc2c(cc1Cl)OCO2)c1ccccn1 | 2 | 3 | 8 | 4 | -1 | / | / | / | /
Cc1noc(C)c1COc1ccc(C(=O)OCC(=O)Nc2ccc(C(=O)N(C)C)cc2)cc1 | 1 | 0 | 3 | 1 | -1 | / | / | / | /
CC(=O)c1sc(NC(=O)c2ccc(Cn3cc(Br)cn3)o2)nc1C | 1 | -1 | -1 | 0 | -1 | / | / | / | /
Cc1ccc(-c2nnc(SCC(=O)c3ccc(O)c(O)c3)n2-c2ccc(Cl)cc2)cc1 | -2 | 0 | -3 | / | -1 | / | / | / | /
Nc1cccc(-c2cn3cc(C(F)(F)F)cc(Cl)c3n2)c1 | 5.3* | 12* | 14* | 1 | 2.1* | 13* | 7.6* | 18* | 1 | LXRb hcDAF ctr=1;hcDAF12 conf=9.1*
